“And” between values parts separate entries of the source, which are not always exact repeats. Equal entries are not always repeated. Results filed as inconclusive are left out. The source made the active and inactive calls. The call rests on the fitted dose curve; in most records, active means well fitted activation curve with a large enough effect; inconclusive means small, poorly fitted or top-dose-only effect; inactive means flat fitted curve, though single readings scatter.
Experiment: Extended Characterization of HPGD Inhibitors: PGE2 Assay in A549 Cells
Details: PGE2 HTRF level, 16 h
Text: The central role of HPGD is to inactivate prostaglandins such as prostaglandin E2 (PGE2) or prostaglandin D2 (PGD2). These prostaglandins are involved in a number of processes, including inflammation, differentiation, and cellular signaling, which makes HPGD an important target for pharmacological intervention. A number of prostaglandins of particular biological interest have been identified as substrates of HPGD. […] Over-production of PGE2 has been reported to promote tumor-associated neovascularization, cell proliferation, and tumor growth. […] In this orthogonal assay, we set out to measure if compounds were able to increase PGE2 production NIH Chemical Genomics Center [NCGC] NIH Molecular Libraries Probe Centers Network [MLPCN] MLPCN Grant: MH084681 Assay Submitter (PI): Structural Genomics Consortium
A549 cells, LNCaP cells or media were dispensed in 384-well plates (ProxiPlate-384 Plus, PerkinElmer, Shelton, CT) at 5,000 cells/9.9 uL/well using a CappAero384 multichannel pipette (Odense, Denmark). Separately on the plate, 10 uL of PGE2 calibration standards at a starting assay concentration of 5,000 pg/mL (1:2 dilution, 12-points, n = 1, prepared in media, Cisbio, Bedford, MA) were dispensed. Compounds (100 nL, final concentration range from 41.9 nM to 100 uM) were transferred using an ATS Acoustic Liquid Dispenser (EDC Biosystems, Fremont, CA). After being mixed using an automated liquid handler (CyBio, Jena, Germany), samples were incubated (37 deg C, 5% CO2, under a humidified atmosphere) for 16 hours. PGE2 labeled conjugates were added to each well, first 5 uL of PGE2-d2, followed by 5 uL of anti-PGE2-cryptate, centrifuged (1,500 rpm, 15 sec) and incubated (RT, protected from light) for 5 hours. Time-resolved fluorescence intensity (320 nm excitation, 615 and 665 nm emission) was measured using an Envision plate reader (PerkinElmer). Data was expressed as the ratio of 665 nm/615 nm emissions. Concentration (pg/mL) of samples were calculated from a 4-parameter logistic calibration curves of the PGE2 standards.

Row | Structure (SMILES) | Potency
1 | Cc1cc(-c2nnc3n2CCCCC3)c(C)n1-c1ccccc1 | 372 nM (active) and 2.64 µM (active)
2 | Brc1cnc2nc(SCc3ccccn3)[nH]c2c1 | 5.9 µM (active)
3 | Cc1cccc(-n2cnc3cc(C(=O)N4CCCC(C(F)(F)F)C4)ccc32)c1 (stereo not given) | 1.32 µM (active)
4 | CC(C)(C)n1cnc2cc(C(=O)N3CCCCC3)ccc21 | 2.09 µM (active)
5 | N#Cc1cccc(CSc2nc3ncc(Br)cc3[nH]2)c1 | 7.43 µM (active)
6 | Brc1cnc2nc(SCc3ccncc3)[nH]c2c1 | 0.833 µM (active)
7 | N#Cc1ccc(CSc2nc3ncc(Br)cc3[nH]2)cc1 | 0.332 µM (active)
8 | Cc1cccc(-n2cnc3cc(C(=O)N4CCCCC4)ccc32)c1 | 0.469 µM (active)
9 | CC(C)(C)c1ccc(-n2cnc3cc(C(=O)N4CCCCC4)ccc32)cc1 | 20.9 µM (active)
10 | Cc1ccc(-n2c(C)cc(-c3nnc4n3CCCCC4)c2C)cc1 | 0.166 µM (active)
11 | CC(C)(C)c1cccc(-n2cnc3cc(C(=O)N4CCCCC4)ccc32)c1 | 18.7 µM (active)
12 | COc1ccc(CSc2nc3ncc(Br)cc3[nH]2)cc1F | 7.43 µM (active)
13 | Cc1cccc(-n2cnc3cc(C(=O)N4CCCCCC4)ccc32)c1 | 2.96 µM (active)
14 | Cc1cccc(-n2cnc3cc(C(=O)N4CCCC4)ccc32)c1 | 1.87 µM (active)
15 | Cc1cccc(-n2cnc3cc(C(=O)N4CCCC(C)(C)C4)ccc32)c1 | 0.743 µM (active)
16 | O=[N+]([O-])c1cccc(CSc2nc3ncc(Br)cc3[nH]2)c1 | 0.418 µM (active)
17 | CN1CC[C@@H](c2c(O)cc(O)c3c(=O)cc(-c4ccccc4Cl)oc23)[C@@H](O)C1 | 3.32 µM (active)
18 | Cc1cc(-c2nnc3n2CCCCC3)c(C)n1-c1ccc(F)cc1 | 0.662 µM (active)
19 | Cc1cc(-c2nnc3n2CCCCC3)c(C)n1-c1cccc(Cl)c1 | 0.59 µM (active)
20 | N#Cc1ccccc1CSc1nc2ncc(Br)cc2[nH]1 | 372 nM (active) and 7.43 µM (active) and 743 nM (active)

Row | Structure (SMILES) | Potency
21 | COc1ccc(-n2cnc3cc(C(=O)N4CCCCC4)ccc32)cc1 | 0.662 µM (active)
22 | Clc1ccc(CSc2nc3ncc(Br)cc3[nH]2)cc1 | 16.6 µM (active)
23 | Clc1cccc(CSc2nc3ncc(Br)cc3[nH]2)c1 | 0.296 µM (active)
24 | Cc1cccc(-n2cnc3cc(C(=O)N4CCC(Br)CC4)ccc32)c1 | 1.18 µM (active)
25 | Cc1cc(-c2nnc3n2CCCCC3)c(C)n1-c1ccc(C(F)(F)F)cc1 | 0.833 µM (active)
26 | Cc1ccc(-n2cnc3cc(C(=O)N4CCCCC4)ccc32)cc1 | 0.469 µM (active)
27 | Cc1cc(-c2nnc3n2CCCCC3)c(C)n1-c1ccccn1 | 26.4 µM (active)
28 | Cc1cc(-c2nnc3n2CCCCC3)c(C)n1-c1ccc(Br)cc1 | 0.59 µM (active)
29 | O=[N+]([O-])c1ccc(CSc2nc3ncc(Br)cc3[nH]2)cc1 | 0.235 µM (active)
30 | Brc1cnc2nc(SCc3cccnc3)[nH]c2c1 | 8.33 µM (active)
31 | CC(C)c1cccc(-n2cnc3cc(C(=O)N4CCCCC4)ccc32)c1 | 2.35 µM (active)
32 | c1ccc(-n2cc(-c3nnc4n3CCCCC4)c3ccccc32)cc1 | 1.66 µM (active)
33 | O=C(c1ccc2c(c1)ncn2-c1cccc(C(F)(F)F)c1)N1CCCCC1 | 2.64 µM (active)
34 | O=[N+]([O-])c1ccccc1CSc1nc2ncc(Br)cc2[nH]1 | 0.148 µM (active)
35 | COc1cccc(-n2cnc3cc(C(=O)N4CCCCC4)ccc32)c1 | 0.833 µM (active)
36 | CCOC(=O)c1ccc(-n2cnc3cc(C(=O)N4CCCCC4)ccc32)cc1 | 1.87 µM (active)
37 | CCCCC[C@H](O)/C=C/[C@H]1[C@H](O)CC(=O)[C@@H]1C/C=C\CCCC(=O)O | 0.148 µM (active)
38 | COc1ccccc1-n1cnc2cc(C(=O)N3CCCCC3)ccc21 | 16.6 µM (active)
39 | Cc1cc(-c2nnc3n2CCCCC3)c(C)n1-c1cccc(C#N)c1 | 2.64 µM (active)
40 | Cc1cc(-c2nnc3n2CCCCC3)c(C)n1-c1ccncc1 | 33.2 µM (active)
